Shown are actives, neighbours in structure and some others; about 8% of the full set was active somewhere.
TSHR antag: blocks TSH signaling through the human TSH receptor | activity change, negative = inhibition, % at 11.5 µM | AID 504810 | 330,000 tested, 0.2% active | P16473 | TSHR-expressing cells, TSH-stimulated cAMP HTRF, 2 h; stronger effect = lower value;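 active means activity change below a set negative limit, meaning inhibition stronger than a set level, cut at about -70% in these data; inconclusive means activity change between two set negative limits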
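Competitive HTRF cAMP read-out (cryptate anti-cAMP antibody, cAMP-d2; 30 min, room temperature) in freshly harvested TSHR cells. Compounds added before TSH at EC80 (4nM final), followed by 2 hours' incubation at 37 deg C.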
ELG1 DNA repair: inhibitors of ELG1-dependent DNA repair in HEK293T cells. HEK293T ELG1-luciferase reporter, luminescence, 16 h; DNA damage induced by 5-fluorouridine. AID 504467. Potency, µM (highest dose often 46.1 µM), without a hit: at the highest dose activity change, negative = inhibition, hits mostly inhibitors. 330,000 tested, 2.3% active; further: potency means the concentration at half of the fitted maximal effect; nearly all actives have a fitted effect of over 55% in size
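Step one: seed 2,000 cells per well. Step two: pin-transfer compound or DMSO alongside 5-fluorouridine. Step three: incubate 16 hr, 37 °C, 5% CO2. Step four: add ONE-Glo, wait 30 min, read luminescence.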
FBPA coupling cs: coupling enzyme interference in Giardia aldolase counter-screen. activity change, negative = inhibition, % at 58.2 µM, hits read low. coupling enzyme system counterscreen, AmpLite Red fluorescence. AID 2472. 290,000 tested, 0.67% active; in the data active means activity change below about -30%
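Counterscreen lacking aldolase: glyceraldehyde-3-phosphate coupling-enzyme reagent preincubated 10 min at RT with compound (at 57.5 uM final), then substrate/coupling system with AmpLite Red added; fluorescence read at 525/598 nm after 20 min RT.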
VP16 counter: inhibits Gal4-VP16 luciferase reporter, ROR gamma counter-screen; 310,000 tested, 3.5% active; Drosophila S2 Gal4-VP16 UAS-luciferase, luminescence, 20 h; Potency, µM (highest dose often 53.6 µM), for the others: at the top dose activity, negative = inhibition, usual class: inhibitors;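 further: Gal4-VP16 expression switched on by copper sulfate through the metallothionein promoter; potency means the concentration at half of the fitted maximal effect; nearly all actives have a fitted effect of over 50% in size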
RORgamma inh: blocks mouse ROR gamma transcriptional activity. P51450. Drosophila S2 Gal4-RORgamma UAS-luciferase reporter, 20 h. Potency, µM (series often up to 53.6 µM), inactives show top-dose activity change, negative = inhibition, hits mostly inhibitors. 310,000 tested, 5.4% active. AID 2551; further: potency means the concentration at half of the fitted maximal effect; nearly all actives have a fitted effect of over 60% in size
Target sequence (P51450 whole entry, looked up, the tested form may be a part): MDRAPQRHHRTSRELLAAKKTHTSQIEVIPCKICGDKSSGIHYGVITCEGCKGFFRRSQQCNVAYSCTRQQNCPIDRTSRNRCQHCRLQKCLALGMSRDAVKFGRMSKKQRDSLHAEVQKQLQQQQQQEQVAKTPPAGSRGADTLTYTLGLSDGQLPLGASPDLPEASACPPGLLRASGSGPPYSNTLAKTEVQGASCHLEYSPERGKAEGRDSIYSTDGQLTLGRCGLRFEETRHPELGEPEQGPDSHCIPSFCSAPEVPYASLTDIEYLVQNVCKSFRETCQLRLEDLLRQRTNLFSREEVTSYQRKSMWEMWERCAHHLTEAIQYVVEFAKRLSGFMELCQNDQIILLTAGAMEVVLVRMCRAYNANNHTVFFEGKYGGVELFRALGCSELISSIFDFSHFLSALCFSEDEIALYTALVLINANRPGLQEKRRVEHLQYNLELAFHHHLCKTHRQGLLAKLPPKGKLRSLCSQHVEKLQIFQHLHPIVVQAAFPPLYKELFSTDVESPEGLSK
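Schneider cells (Drosophila), stable Gal4 DBD–ROR gamma + UAS-luc; 1 hr cmpd preincubation; Cu2+ induction 700 uM final; 20 hr ambient; luminescence.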
* hit, by the source's call; ? = inconclusive; nt = not tested or not shown; [ ] = remark or other dose. Unless noted, the call rests on the fitted dose curve; in most records, active means well fitted curve in the direction sought with a large enough effect; inconclusive means small, poorly fitted or top-dose-only effect, or another doubt; inactive means no such curve, though single readings can be large; an effect the other way counts as inactive or inconclusive. On the % scale 0 is the no-effect control and ±100 the full control effect.

SMILES | TSHR antag | ELG1 DNA repair | FBPA coupling cs | VP16 counter | RORgamma inh
Cc1onc(-c2ccccc2Cl)c1C(=O)Nc1nnc(-c2ccc(F)cc2)s1 | -14 | -2% | 4 | -12% | ?
CCC(CC)C1C(C#N)=C(N)Oc2n[nH]c(C)c21 (stereo not drawn) | -8 | 0% | -11 | 7% | -17%
Cn1c(C(C#N)C(=O)Cc2cccc3ccccc23)nc2ccccc21 (stereo not drawn) | nt | -7% | 0 | ? | 0.79µM*
CCOc1ccc(S(=O)(=O)N2CCCCC2)cc1NC(=O)Cc1cccc(C(F)(F)F)c1 | 5 | -3% | nt | nt | nt
CCNC(=S)NNC(=O)Nc1ccccc1 | -4 | 7% | -1 | 5% | -35%
C=CCn1c(SCC(=O)Nc2cc3oc4ccccc4c3cc2OC)nnc1-c1cnccn1 | -1 | 12µM* | -6 | -16% | -39%
CC(NC(=O)c1ccccc1NC(=O)CN1CCc2ccccc2C1)c1ccccc1 (stereo not drawn) | 7 | 13µM* | -2 | -18% | 26%
C/C(Cn1cnc([N+](=O)[O-])n1)=N\NC(=O)c1ccccc1O | -12 | -1% | -3 | ? | 13µM*
NC(=S)NN=C(Cc1ccccc1)Cc1ccccc1 | -4 | ? | -3 | 5µM* | 1.4µM*
COc1ccc(-n2c(C)nc3cc(C(=O)N4CCOCC4)ccc32)cc1 | -8 | ? | -14 | -7% | 2µM*
CCOc1cc(/C=N/n2c(COc3ccccc3)n[nH]c2=S)ccc1O | -13 | 7% | 3 | ? | 5µM*
Brc1cccc(OCCCNC2CCCC2)c1 | -1 | -2% | 1 | 1% | 10%
O=C(NN=C(Cc1ccccc1)Cc1ccccc1)c1ccccc1O | -5 | ? | 1 | ? | 3.5µM*
Cc1cc(/C=N/NC(=O)c2ccc(O)cc2)c(C)n1C1CC1 | 0 | 0% | 0 | ? | 13µM*
CSCC[C@H](N)C(=O)N[C@@H](CCC(=O)O)C(=O)N[C@H](C(=O)NCC(=O)N[C@@H](Cc1c[nH]c2ccccc12)C(=O)N[C@@H](Cc1ccc(O)cc1)C(=O)N[C@@H](CCCNC(=N)N)C(=O)N[C@@H](CO)C(=O)N1CCC[C@H]1C(=O)N[C@@H](Cc1ccccc1)C(=O)N[C@@H](CO)C(=O)N[C@@H](CCCNC(=N)N)C(=O)N[C@H](C(=O)N[C@H](C(=O)N[C@@H](Cc1cnc[nH]1)C(=O)N[C@@H](CC(C)C)C(=O)N[C@@H](Cc1ccc(O)cc1)C(=O)N[C@@H](CCCNC(=N)N)C(=O)N[C@@H](CC(N)=O)C(=O)NCC(=O)N[C@@H](CCCCN)C(=O)O)C(C)C)C(C)C)C(C)C | nt | nt | 0 | -7% | 1%
Cc1nc2ccccc2cc1C(=O)N/N=C/c1ccco1 | -5 | 0% | -1 | ? | ?
CN(C(=O)Nc1ccc(Cl)cc1Cl)[C@H]1c2cc(Br)ccc2OC[C@H]1CO | 5 | 21µM* | 3 | ? | 2.8µM*
Cc1cccc(NC(=O)COc2ccc(-c3nn(C)c(=O)c4ccccc34)cc2)c1 | -2 | 15µM* | 1 | -3% | -6%
CCOc1ccc(-n2nc3cc(C)c(N)cc3n2)cc1 | -13 | ? | -4 | -27% | 10µM*
Cc1nnsc1C(=O)N/N=C/c1ccc2ccccc2c1O | -19 | ? | 4 | 2.8µM* | 4.5µM*
CCCCc1n[nH]c(=S)n1Cc1ccc(Cl)cc1 | -10 | -7% | 5 | 7.1µM* | 4µM*
CCN(CC)S(=O)(=O)c1cc(NC(=O)C2CC(=O)N(Cc3ccccc3)C2)ccc1Cl (stereo not drawn) | -10 | ? | nt | nt | nt
CCN(CC)C(=O)Oc1c(Cl)cc(Cl)c2cccnc12 | -7 | -9% | 3 | -11% | 3%
Cc1ccc(C(=O)Nc2ccc(N3CCN(C(=O)c4ccco4)CC3)cc2)c(Cl)c1 | 0 | 18µM* | 0 | 25% | 30%
Cc1ccc2cc(CN(CC3CCCO3)C(=S)Nc3ccccc3)c(=O)[nH]c2c1 (stereo not drawn) | 3 | ? | -1 | -2% | -9%
SMILES | TSHR antag | ELG1 DNA repair | FBPA coupling cs | VP16 counter | RORgamma inh
CS(=O)(=O)c1ccc(Cl)c(NC(=O)COC(=O)CNC(=O)c2ccc3ccccc3c2)c1 | 4 | ? | nt | nt | nt
Cc1ccc2nc(NC(=O)CCCc3nc4ccccc4s3)sc2c1 | 3 | ? | -1 | 15% | 19%
CC(=O)N=c1sc2nc3ccccc3nc2n1N(C(C)=O)C(C)=O | 5 | 5% | -1 | ? | 10µM*
CCc1nn(CC(=O)NCCC(C)C)c(=O)c2cc3c(OC)cccc3n12 | 6 | 17% | 5 | -7% | 6%
CCC(=O)NNc1nc2c(C)cccc2s1 | 8 | 19% | -2 | ? | 11µM*
COc1ccccc1-c1cncnc1NCCNC(C)=O | nt | nt | 0 | 7% | -9%

Assay outcomes from PubChem BioAssay.
